According to PubChem BioAssay (EPA / NIEHS):
Results filed as inconclusive are left out. Activity calls are given as the source filed them. Rule for the calls: active = hit-call score of the fitted dose curve at least 0.9, where 1 is the maximum; inconclusive = response in the unintended direction; inactive = score below 0.9.

Tests used:
[1] = system: guinea pig Leukotriene B4 Receptor (LTB4), gene 100379538; assay: NVS_GPCR_gLTB4: NovaScreen (NVS) G Protein-Coupled Receptor Assay for guinea pig Leukotriene B4 Receptor (LTB4) (AID 2283247)
Outline: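 Radioligand displacement on guinea pig spleen membranes, filter-based scintillation counting 2 h after dosing. Primary duplicate single point at 25 uM; hits over threshold (e.g. 30% inhibition) run in concentration-response up to 50 uM, DMSO baseline.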

[2] = biological target: guinea pig Leukotriene D4 Receptor (LTD4), CYSLTR1 (gene 100135514) (UniProt Q2NNR5); assay: NVS_GPCR_gLTD4: NovaScreen (NVS) G Protein-Coupled Receptor Assay for guinea pig Leukotriene D4 Receptor (LTD4) (AID 2283248)
Chain of guinea pig Leukotriene D4 Receptor (LTD4), CYSLTR1 (gene 100135514) (Q2NNR5 whole entry, looked up): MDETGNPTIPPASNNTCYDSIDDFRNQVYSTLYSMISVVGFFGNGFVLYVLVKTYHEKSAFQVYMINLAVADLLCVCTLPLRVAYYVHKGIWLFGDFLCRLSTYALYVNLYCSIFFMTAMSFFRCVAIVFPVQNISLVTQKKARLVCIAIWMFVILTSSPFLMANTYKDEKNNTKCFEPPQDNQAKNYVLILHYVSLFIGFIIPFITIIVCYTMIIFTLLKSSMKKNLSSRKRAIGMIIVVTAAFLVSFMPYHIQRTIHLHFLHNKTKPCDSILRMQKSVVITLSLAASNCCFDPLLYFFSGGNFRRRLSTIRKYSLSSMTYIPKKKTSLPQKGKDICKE
Outline: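 Radioligand displacement on guinea pig lung membranes, 1 h incubation, filtration and scintillation counting; DMSO as negative control. Duplicate 25 uM primary screen, then singleton concentration-response up to 50 uM.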

[3] = system: guinea pig Muscarinic, Peripheral (Mperiperal) Receptor, Non-selective Binding, gene 100379235; assay: NVS_GPCR_gMPeripheral_NonSelective: NovaScreen (NVS) G Protein-Coupled Receptor Assay for guinea pig Muscarinic, Peripheral (Mperiperal) Receptor, Non-selective Binding (AID 2283250)
Outline: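 Guinea pig bladder membranes, radioligand binding read 1 h after dosing by filter scintillation counting; loss of signal vs DMSO. Primary duplicate screen at 25 uM, then concentration-response up to 50 uM.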

C[C@]12C[C@H](O)[C@H]3[C@@H](CCC4=CC(=O)CC[C@@]43C)[C@@H]1CC[C@@H]2C(=O)CO was tested, and the outcome [1] was “inactive”.

With CCOC(=O)NCCOc1ccc(Oc2ccccc2)cc1 the outcome [1] was “inactive”.

With CCNc1nc(N)nc(Cl)n1 the outcome [2] was “inactive”.

CCCOC(=O)NCCCN(C)C was tested, and the outcome [3] was “inactive”.

With N#CSCSc1nc2ccccc2s1 the AC50 [3] was 7.3 µM (active).
